# Screening results (PubChem BioAssay)
# Most compounds without a hit are left out; they make up all but 4.6% or so of the library.
# NR3A LBD binder = modulators (binders) of human NR3A ligand-binding domain | NR3A LBD differential scanning fluorimetry, Tm shift; 0% = protein alone, 100% = glycine-bound protein | Tm shift relative to glycine control, % at 25 µM | 340,000 compounds, 2.5% hits;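 active = melting temperature shift of at least 10% of the positive control shift, at one fixed dose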
# FAS TE block = inhibitors of human fatty acid synthase thioesterase domain | P49327 | recombinant FAS-TE, OMFH fluorogenic substrate, fluorescence endpoint | inhibition, % at 15 µM | 360,000 compounds, 0.67% hits | AID 602261;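 active = compounds whose normalised, plate-corrected inhibition of enzyme fluorescence in the single-dose primary screen is 50% or more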;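 also: 0% = DMSO with enzyme and 100% = substrate without enzyme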
# KLK7 zymogen act = activators of human kallikrein-7 zymogen | purified proKLK7, EDANS-DABCYL substrate fluorescence; 100% is mature enzyme control, 0% vehicle | AID 652039 | activation, % at 7 µM | P49862 | 370,000 compounds, 0.9% hits;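 active = activation above the mean of all tested compounds plus 3 SD, computed per campaign excluding outliers beyond control limits, cut at about 13% in these data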
# ADAM17 inh = inhibits human ADAM17; inhibition, % at 6.95 µM; 370,000 compounds, 0.83% hits; P78536; recombinant ADAM17, EDANS/DABCYL FRET peptide cleavage;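 active = inhibition above the mean of compounds lying between control limits plus 3 SD, set per campaign, cut at about 8.5% in these data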;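 also: 0% = DMSO-only wells as the low control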
# ADAM10 inh = inhibits human ADAM10. O14672. recombinant ADAM10, EDANS/DABCYL FRET peptide cleavage, 3 h. inhibition, % at 7 µM. 370,000 compounds, 0.62% hits;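 active = inhibition above a per-campaign cutoff equal to the mean of compounds falling between control-based bounds plus 3 SD, cut at about 20% in these data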;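 also: 0% = DMSO wells while the 100% control is not disclosed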
# Target sequence (O14672 214-748 limits assumed): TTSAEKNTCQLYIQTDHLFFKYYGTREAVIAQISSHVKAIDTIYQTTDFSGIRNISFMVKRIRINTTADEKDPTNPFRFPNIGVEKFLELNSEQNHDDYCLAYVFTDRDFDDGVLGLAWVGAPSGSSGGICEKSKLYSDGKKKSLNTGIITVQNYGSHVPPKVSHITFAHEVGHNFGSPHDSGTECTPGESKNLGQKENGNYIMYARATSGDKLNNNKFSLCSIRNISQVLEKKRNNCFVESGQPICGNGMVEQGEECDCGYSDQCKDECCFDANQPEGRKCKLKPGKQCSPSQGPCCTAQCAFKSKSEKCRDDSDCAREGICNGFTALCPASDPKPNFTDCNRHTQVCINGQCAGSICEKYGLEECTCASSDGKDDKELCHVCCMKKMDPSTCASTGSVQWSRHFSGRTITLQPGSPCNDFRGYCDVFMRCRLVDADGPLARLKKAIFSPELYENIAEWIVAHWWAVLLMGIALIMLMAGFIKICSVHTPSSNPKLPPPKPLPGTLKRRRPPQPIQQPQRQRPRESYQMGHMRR
# ADAM10 confirm = confirmation of inhibitors of human ADAM10; shares compounds with ADAM10 inh; ADAM10 QFRET peptide cleavage, EDANS fluorescence; inhibition, % at 6.95 µM; 2,100 compounds, 1% hits; AID 743208;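 active = inhibition above about 20% chosen separately for each screening run, limit read from the data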;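 also: 0% = DMSO wells and 100% = marimastat wells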
# ADAM17 ctr = ADAM17 inhibition, counter-screen for ADAM10 exosite hits; AID 743214; shares compounds with ADAM10 inh; inhibition, % at 6.95 µM; ADAM17 QFRET peptide cleavage, EDANS fluorescence; 2,100 compounds, 0.5% hits;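 active = mean triplicate inhibition above the solvent-only control wells' mean plus 3 SD, cut at about 12% in these data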;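 also: 0% = DMSO wells and 100% = marimastat wells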
# ADAM10 ctr = ADAM10 inhibition, counter-screen for ADAM17 exosite hits | inhibition, % at 6.95 µM | shares compounds with ADAM17 inh | recombinant ADAM10, EDANS/DABCYL FRET peptide cleavage, 3 h | 2,900 compounds, 47% hits;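 active = mean inhibition over the triplicate runs exceeds the activity threshold set in the earlier primary screen, cut at about 20% in these data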;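 also: 0% = DMSO wells and 100% = marimastat wells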
# ADAM17 confirm = human ADAM17 inhibition, confirmation; shares compounds with ADAM17 inh; inhibition, % at 6.95 µM; AID 743257; recombinant ADAM17, EDANS/DABCYL QFRET peptide cleavage; 2,900 compounds, 65% hits;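 active = mean inhibition across replicates above the hit cutoff set in the primary screen, cut at about 8.5% in these data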;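 also: 0% = DMSO wells and 100% = marimastat wells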
# Numbers without * were called inactive; i = inactive; nt = no result shown.
SMILES,NR3A LBD binder,FAS TE block,KLK7 zymogen act,ADAM17 inh,ADAM10 inh,ADAM10 confirm,ADAM17 ctr,ADAM10 ctr,ADAM17 confirm
CN(C)S(=O)(=O)c1cccc(NC(=O)COC(=O)c2cn(-c3ccccc3)nc2-c2ccccc2)c1,13.7*,27.4,0.0,10.7*,29.3*,8.2,2.9,31.2*,19.0*
CCC1(c2ccccc2)NC(=O)N(CC(=O)Nc2ccc(S(=O)(=O)N3CC(C)CC(C)C3)cc2)C1=O (stereo not given),7.2,39.4,0.5,10.3*,21.1*,8.0,2.0,48.5*,23.7*
Cc1nn(Cc2c(F)c(F)c(F)c(F)c2F)c(C)c1NC(=O)c1ccc(COc2ccc(Cl)cc2Cl)o1,1.0,39.4,-0.1,10.5*,24.6*,5.2,2.3,45.1*,18.6*
Cc1cccn2c(=O)c3cc(C(=O)NCCN4CCOCC4)c(=N)n(CCN4CCOCC4)c3nc12,0.4,-2.7,11.7,-348.1,i,nt,nt,nt,nt
CCOc1ccc(Br)cc1S(=O)(=O)Nc1ccc(Cl)c(S(=O)(=O)N(CC)c2ccccc2)c1,12.5*,43.1,0.2,9.4*,27.2*,7.7,3.0,34.5*,19.1*
C[C@H](NC(=O)c1nc[nH]c1C(=O)N[C@@H](Cc1ccccc1)C(=O)OC(C)(C)C)C(=O)OCc1ccccc1,-11.6,20.1,0.8,10.4*,24.9*,8.6,3.5,37.9*,25.0*
CC(C)C(C(=O)NCc1ccco1)N(Cc1ccco1)C(=O)CNS(=O)(=O)c1ccccc1 (stereo not given),-0.7,1.4,0.6,-1.3,-3.9,nt,nt,nt,nt
CCC(C(=O)OCC(=O)Nc1cc(Cl)cc(Cl)c1)c1ccccc1 (stereo not given),12.0*,40.0,0.4,18.6*,42.1*,9.6,3.5,23.4*,12.3*
O=S1(=O)c2ccc(N3CC[C@@H](O)C3)cc2O[C@H]2CCN1C2,nt,nt,-0.3,-6.0,-12.5,nt,nt,nt,nt
CC(NS(=O)(=O)OCC(Cl)(Cl)Cl)c1ccc(C(C)(C)C)cc1 (stereo not given),8.7,33.0,-0.1,14.6*,31.0*,9.2,3.0,45.4*,22.1*
Cc1cccc(C)c1-n1nnnc1C(c1cccs1)N1CCN(C/C=C/c2ccccc2)CC1 (stereo not given),nt,29.2,-0.2,0.1,1.5,nt,nt,nt,nt
C=CCCC1CN(Cc2ccc(OC)cc2)S(=O)(=O)c2c(cccc2N(C)S(=O)(=O)c2ccc(C)cc2)O1 (stereo not given),nt,nt,-0.2,-1.0,-1.8,nt,nt,nt,nt
O=C(c1cc(COc2cccc(C(F)(F)F)c2)on1)N1CCC(c2ccccc2)CC1,-7.0,31.0,0.6,12.1*,26.4*,5.0,1.8,34.7*,20.4*
CCOC(=O)[C@H]1[C@H]2COc3ccc(Br)cc3[C@@H]2N2C(=O)c3cc(Br)ccc3NC(=O)[C@@]12C,-5.0,49.6,-0.3,11.2*,20.3*,1.9,-0.6,16.6,10.6*
COC(=O)c1cc2c(c3c4cc(C)ccc4n(S(=O)(=O)c4cccc(C)c4)c13)C(=O)N(Cc1ccc(C(F)(F)F)cc1)C2,nt,nt,-0.1,-1.2,-3.6,nt,nt,nt,nt
C=CC[C@H](CC(=O)N(CCO)Cc1ccccc1)C(=O)N[C@H](COC(=O)[C@@H](CC=C)Cc1ccc(F)cc1)Cc1c[nH]c2ccccc12,-2.5,19.3,1.7,14.8*,26.8*,7.9,2.9,41.3*,23.3*
COc1ccccc1C1CC(c2ccco2)=NN1c1ccccc1 (stereo not given),8.6,25.8,-17.9,-146.7,-267.7,nt,nt,nt,nt
COCc1[nH]nc2c1C(c1cccc(C(F)(F)F)c1)NC2=O (stereo not given),nt,nt,0.1,-4.5,-8.7,nt,nt,nt,nt
O=C(C(=Cc1ccc(F)cc1)c1ccccc1)c1ccc(O)cc1,-0.1,18.0,0.0,9.6*,23.7*,4.5,1.4,27.3*,11.2*
CCOc1ccc(NC(=O)c2ccc(S(=O)(=O)N(C)C)cc2)cc1,0.8,-2.1,-0.3,2.0,-4.9,nt,nt,nt,nt
O=C(C1CC1)C1(C(=O)N2CCOCC2)CC(c2ccccn2)=NO1 (stereo not given),nt,nt,-0.2,1.1,2.0,nt,nt,nt,nt
Cc1ccc(S(=O)(=O)N/N=C2/CCCCC2C2CCCCC2)cc1[N+](=O)[O-] (stereo not given),-2.6,31.3,-0.5,5.3,-3.1,nt,nt,nt,nt
COc1ccc(C2C3C(=O)N(Cc4ccccc4)C(=O)C3ON2c2ccccc2)c(OC)c1OC (stereo not given),-11.2,29.8,0.0,10.7*,21.0*,6.7,2.2,31.8*,16.7*
COc1ccc(C(=O)/C=C/c2cn(CC(O)CN3CCOCC3)c3ccccc23)cc1 (stereo not given),-0.6,-5.4,nt,nt,nt,nt,nt,nt,nt
C#CCN(C(=O)c1cc(COc2cccc(C(F)(F)F)c2)on1)C1CCCCC1,-5.2,28.7,-0.3,10.1*,23.6*,8.2,2.6,54.6*,19.4*
SMILES,NR3A LBD binder,FAS TE block,KLK7 zymogen act,ADAM17 inh,ADAM10 inh,ADAM10 confirm,ADAM17 ctr,ADAM10 ctr,ADAM17 confirm
COc1ccc(NC(=O)Cn2nnc(-c3ccccc3)c2COc2ccc3ccccc3c2)cn1,nt,18.3,0.6,11.5*,20.1*,10.6,3.8,30.9*,16.7*
CCOc1cc(C(=O)NCc2ccccc2)ccc1OCC(=O)N1CCOCC1,-1.0,-9.1,-0.4,-2.0,-8.7,nt,nt,nt,nt
COc1ccc2nc(NC(=O)C3CCCN3S(=O)(=O)c3ccc(C)cc3)sc2c1 (stereo not given),-14.1,21.2,0.5,8.6*,21.9*,-0.2,0.6,13.3,8.1
S=C1NCCN1c1ccc(Cl)cc1,nt,nt,0.5,-3.0,-4.2,nt,nt,nt,nt
COc1ccc(NC(=S)NC(NC(=O)c2ccc(Cl)cc2Cl)C(Cl)(Cl)Cl)c([N+](=O)[O-])c1 (stereo not given),10.9*,23.7,-0.3,8.8*,21.9*,10.1,2.0,31.1*,17.3*
CC(=O)Nc1ccc2c(c1)C(=O)N(C)[C@H]1CC[C@H](CC(=O)NCc3ccc(F)cc3)O[C@@H]1CO2,nt,nt,-0.6,-1.2,6.2,nt,nt,nt,nt
O=C(NC(c1ccccc1)c1c(O)ccc2ccccc12)c1ccccc1Cl (stereo not given),10.5*,12.2,-0.6,10.5*,21.4*,8.7,3.1,13.9,8.7*
